Source: PubChem (National Center for Advancing Translational Sciences (NCATS))
ClpP mod = qHTS Assay for Activators of ClpP; ATP-dependent Clp protease proteolytic subunit (Bacillus subtilis (strain 168)), P80244; purified B. subtilis ClpP, FRET peptide cleavage, 20 min; Potency, µM (highest dose often 57.5 µM), inactives show at the highest dose activity change, negative = active; hit rate 1.9% among 340,000; AID 651965, 2013; active = well fitted falling curve with a large enough effect; inconclusive = small, poorly fitted or top-dose-only effect; inactive = no such curve, though single readings can be large or run the other way; note: the source files actives as falling curves though it sought activators and does not explain the sign; nearly all actives have a fitted effect of over 65% in size
Target sequence (P80244 whole entry, looked up): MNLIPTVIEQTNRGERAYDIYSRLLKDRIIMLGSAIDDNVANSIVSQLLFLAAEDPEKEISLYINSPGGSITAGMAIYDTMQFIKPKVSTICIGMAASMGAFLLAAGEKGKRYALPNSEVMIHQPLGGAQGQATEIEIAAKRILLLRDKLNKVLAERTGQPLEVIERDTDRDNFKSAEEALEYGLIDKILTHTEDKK
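Purified B. subtilis ClpP, 10 microg/mL final in Tris/HCl pH8 with KCl, BSA, glycerol and Tween-20, cleaved an Abz/nitrotyrosine-quenched decapeptide. Fluorescence (ex 320, em 430) was read at 0 and 20 min at room temperature. Delta was normalized to 5.8 microM ADEP and DMSO/no-enzyme controls.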
Epigenetic reg = derepresses silenced GFP reporter in murine cells; murine LDR cells, GFP reporter derepression, 30 h; Potency, µM (titrated, usually from 53.9 µM), inactives show at the highest dose GFP activation, actives largely listed as activators; hit rate 0.2% among 280,000; note: % of control where 0% means no effect; nearly all actives have a fitted effect of over 60% in size
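Readout is the number of GFP-expressing murine LDR cells, counted by cytometry following washing. Cells were treated with compound for 30 h at 37 C; the stably integrated CMV-GFP locus is normally silent.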
Gal4-VP16 FLuc = counter-screen for ROR gamma inhibitors: Gal4-VP16 reporter. Drosophila S2 Gal4-VP16 UAS-luciferase, luminescence, 20 h. Potency, µM (top dose mostly 53.6 µM), without a hit: at the top dose activity, negative = inhibition, hits mostly inhibitors. hit rate 3.5% among 310,000. AID 2546;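 note: Gal4-VP16 expression switched on by copper sulfate through the metallothionein promoter; % is set by controls: 0 for no effect and ±100 for the full control effect; nearly all actives have a fitted effect of over 50% in size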
Sfp inh = inhibitors of Bacillus subtilis Sfp phosphopantetheinyl transferase; Biochemical Sfp PPTase activity, qHTS; Potency, µM, inactives show largest response in the series, negative = inhibition, most hits filed as inhibitors; hit rate 3.5% among 310,000; Q9F4F7; AID 1490;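 note: the enzyme is Sfp with the accession as filed and its product quenches rhodamine fluorescence; 0% = enzyme reaction without inhibitor and -100% = no enzyme wells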
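Step 1, compound plus 15 nM Sfp-PPTase, 15 min, room temperature. Step 2, add rhodamine-CoA (5 uM) and BHQ-2-YbbR (12.5 uM). Step 3, read 525/598 nm fluorescence at 0 and 30 min.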
PINK1 modulator = PINK1 expression modulation. PINK1 immunofluorescence, high-content cytometry, 24 h. Potency, µM (doses to about 76.6 µM), for the others: at the top dose activation (PINK1 increase), actives largely listed as activators. hit rate 0.2% among 410,000. AID 624263; active = well fitted activation curve with a large enough effect; inconclusive = small, poorly fitted or top-dose-only effect; cell line not stated here; note: % of control where 0% means no effect; nearly all actives have a fitted effect of over 65% in size
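PINK1 protein, normally rapidly degraded, was detected by immunofluorescence after 24 hour compound treatment of a stable cell line. Titration data (5 concentrations) came from laser-scanning cytometry, with CCCP-treated wells as controls.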
RORgamma inh = blocks mouse ROR gamma transcriptional activity. P51450. Drosophila S2 Gal4-RORgamma UAS-luciferase reporter, 20 h. Potency, µM (series often up to 53.6 µM), for inactives: top-dose activity change, negative = inhibition, usual class: inhibitors. hit rate 5.4% among 310,000. AID 2551; note: % is set by controls: 0 for no effect and ±100 for the full control effect; nearly all actives have a fitted effect of over 60% in size
Target sequence (P51450 whole entry, looked up, the tested form may be a part): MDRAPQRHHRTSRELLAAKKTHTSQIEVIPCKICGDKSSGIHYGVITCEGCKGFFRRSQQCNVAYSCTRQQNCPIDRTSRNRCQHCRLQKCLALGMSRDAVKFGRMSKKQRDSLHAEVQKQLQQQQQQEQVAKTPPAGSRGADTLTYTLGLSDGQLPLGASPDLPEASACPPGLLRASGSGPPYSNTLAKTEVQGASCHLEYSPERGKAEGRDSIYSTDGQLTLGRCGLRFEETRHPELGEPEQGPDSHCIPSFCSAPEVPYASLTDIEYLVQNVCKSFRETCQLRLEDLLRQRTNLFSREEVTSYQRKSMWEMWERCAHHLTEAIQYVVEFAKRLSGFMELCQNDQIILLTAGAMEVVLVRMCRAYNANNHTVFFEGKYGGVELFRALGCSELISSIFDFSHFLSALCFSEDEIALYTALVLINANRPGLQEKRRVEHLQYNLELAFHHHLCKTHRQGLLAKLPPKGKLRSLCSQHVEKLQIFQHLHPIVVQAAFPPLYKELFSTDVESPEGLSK
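Drosophila S2 cells stably expressing Gal4-DBD/mouse RORγ fusion under metallothionein promoter plus UAS-luciferase; compound 1 h, then 700 uM CuSO4 induction for 20 h at ambient temperature; inhibition read as reduced luminescence.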
* = called active by the depositor; ? = inconclusive; nt = no result given; ! = a repeat was not active; [ ] = remark or other dose. Hits are enriched below; roughly 8.1% of the tested compounds scored in any of these assays. Unless noted, calls come from the whole dose curve; as a rule, active = well fitted curve in the direction sought with a large enough effect; inconclusive = small, poorly fitted or top-dose-only effect, or another doubt; inactive = no such curve, though single readings can be large; an effect the other way counts as inactive or inconclusive. Potency is the fitted concentration of half-maximal effect.

SMILES | ClpP mod | Epigenetic reg | Gal4-VP16 FLuc | Sfp inh | PINK1 modulator | RORgamma inh
COc1ccc2cc(/C=N/NC(=O)c3c(Cl)cnn3C)c(Cl)nc2c1 | -23% | ? | -13% | -3% | ? | -37%
O=C1NC(=S)N(C(=O)c2ccc(F)cc2)/C1=C/c1ccccc1 | -6% | 3% | 1% | ? | ? | 13%
C1=C(c2ccc(-c3ccccc3)cc2)Nc2ncnn2C1c1ccco1 (centres undefined) | 16µM* | 3% | ? | ? | 18% | 11µM*
c1ccc(-c2nnc(-c3ccco3)n2-c2ccccc2)cc1 | 22µM* | 4% | 4% | -4% | -1% | 15%
CC1=CC(=O)C(C(C)C)=C/C1=N\OC(=O)c1cccc2nc(C)oc12 | -1% | -1% | -5% | -2% | 0% | -22%
Cc1ccc2oc(=O)n(CCNC(=O)Nc3ccccc3Cl)c2c1 | -2% | 5% | nt | nt | 0% | nt
O=c1c(-c2ccc(Cl)cc2)nc2cnc(N3CCOCC3)nc2n1C[C@H]1CCCO1 | nt | nt | 6% | 23% | 1% | -6%
COc1cc(Cl)c(C)cc1NC(=S)NN | nt | -1% | ? | 35µM* | 5% | 2.5µM*
c1ccc(N2CCN(c3nc4cc5c(cc4s3)OCCO5)CC2)cc1 | -3% | -1% | -11% | 3% | 1% | -34%
O=C(NC(=S)Nc1ccccc1N1CCOCC1)c1ccccc1F | -1% | nt | 20µM* | -3% | 2% | 13µM*
O=C1ON=C(c2ccc([N+](=O)[O-])cc2)/C1=C/c1ccccc1O | nt | nt | ? | 40µM* | 10% | 0%
CC(=O)c1cccc(NC(=O)c2cc(C)nc3c2c(C)nn3-c2cccc(Cl)c2C)c1 | 101% | 0% | nt | nt | 1% | nt
COC(=O)C(Cc1c[nH]c2ccccc12)NC(=O)COc1cccc(C)c1 (centres undefined) | 0% | -1% | nt | nt | 0% | nt
CCN(CC)C(=S)SCC(=O)c1ccccc1 | 6% | -3% | -7% | 14% | -1% | 6%
O=C(N/N=C/c1c(O)ccc2ccccc12)c1ccc(Br)o1 | -1% | nt | 2.8µM* | -3% | 0% | 3.2µM*
CC1(C)CC(=O)C(C(C2=C(O)CC(C)(C)CC2=O)c2cccc(O)c2)C(=O)C1 (centres undefined) | 0% | -1% | -16% | 22µM* | 13%[38.3 µM] | -13%
CSc1ccc(CCNC(=O)Cn2c(C)c3cnn(-c4ccccc4)c(=O)c3c2C)cc1 | -4% | 11% | nt | nt | 5% | nt
CCOc1ccccc1NC(=O)C(OC(=O)c1ccc(CC)cc1)c1ccccc1 (centres undefined) | -2% | 1% | -15% | -2% | 7% | 34%
CCc1cccc(C)c1NC(=O)Cn1ncc2c3ccccc3n(Cc3ccccc3)c2c1=O | -9% | 0% | nt | nt | 0% | nt
COc1ccc(OC)c(-c2c3cc(O)c(=O)cc-3oc3cc(O)c(O)cc23)c1 | 1% | 3% | ? | 11µM* | 6% | ?
CCOC(=O)CNC=C(C(=O)OCC)C(=O)OCC | -3% | -1% | 1% | 2% | 3% | -15%
COc1ccccc1-c1nnc(SC/C(O)=C(\C#N)c2nc3ccccc3[nH]2)n1C1CCCCC1 | 4% | -3% | 11µM* | -28% | 4% | 7.1µM*
O=C(O)c1ccc(CN2C(=O)CSC2=S)cc1 | 1% | -2% | ? | -28% | 0% | 10µM*
COc1cc(NS(=O)(=O)c2ccc(C)c(C)c2)c(OC)cc1Cl | -3% | 1% | 4% | 79µM* | 3%[38.3 µM] | 8%
COCCCn1c(=N)c(C(N)=S)cc2c(=O)n3cccc(C)c3nc21 | nt | nt | nt | nt | -1% | nt
SMILES | ClpP mod | Epigenetic reg | Gal4-VP16 FLuc | Sfp inh | PINK1 modulator | RORgamma inh
CC(O)[C@H]1CNC(=S)N1CCc1cccc(F)c1 (some centres undefined) | -1% | 1% | -13% | 12% | -2% | 0%
CN1C(=O)c2cccc(NCCCCCCN3C(=O)c4ccccc4C3=O)c2C1=O | 21% | 2% | 0% | 0% | ? | 14%
COc1cc(CNc2ccc3[nH]c(=O)[nH]c3c2)ccc1OCc1ccc(Cl)cc1 | 12% | nt | ? | -13% | 8% | 2.8µM*
CCCCCCCCNC(C)C(O)c1ccc(SC(C)C)cc1 (centres undefined) | -1% | ? | ? | ? | -1% | 11µM*!
O=C(Nc1ccc(Br)cn1)c1cccc(-c2cc3ccccc3oc2=O)c1 | 14µM* | 19% | -23% | -14% | 0% | 3%
CO/N=C/C(C#N)c1ncc(C(F)(F)F)cc1Cl (centres undefined) | -7% | 2% | -18% | -3% | 13µM* | ?
O=C(CCCc1nc(-c2ccco2)no1)Nc1ccccc1[N+](=O)[O-] | -1% | -2% | nt | nt | 0% | nt
Cc1ccc(NC(=O)/C(=C\c2ccc([N+](=O)[O-])cc2)NC(=O)c2ccccc2)cc1 | 2% | 0% | -15% | 17% | 12% | 32%
CC1=NN(C(=O)c2ccc(Cn3nc(C)c([N+](=O)[O-])c3C)o2)C(O)(C(F)(F)F)C1 (centres undefined) | 0% | -1% | 7.1µM* | -2% | 1% | 2.5µM*
CCN1CCN(C(=S)NCC2CCCO2)CC1 (centres undefined) | -2% | 4% | -7% | -22% | -1% | -14%
Cc1ccsc1/C=N/NC(=O)CO | 0% | -1% | -5% | 26% | 0% | -17%
O=C(Cc1ccc(Cl)cc1)Nc1nnc2n1CCS2 | 0% | 2% | nt | nt | -4% | nt
CCOC(=O)CCN1C(=O)[C@H]2[C@H]3[C@H](O)[C@H](O)C/C(=N/O[C@@H]4O[C@@H](COC(C)=O)[C@@H](OC(C)=O)[C@@H](OC(C)=O)[C@H]4OC(C)=O)[C@H]3CC[C@@H]2C1=O | nt | 1%[10.1 µM] | -7%[10 µM] | 14% | nt | -2%[10 µM]
CCn1c(SCc2ccccc2F)nc(=O)c2c(C(=O)OC)cc(C3CC3)nc21 | -13% | -1% | nt | nt | -1% | nt
NC(=O)c1ccccc1NC(=S)NC(=O)c1ccc(Br)o1 | -28% | -1% | 17% | 22µM* | 0% | -28%
CCOc1ccccc1NC(=O)c1cn(C2CCCC2)c(=O)c2c1c1ccccc1n2C | 31% | 0% | nt | nt | 1% | nt
CCOC(=O)c1cccc(C(=O)Nc2nc3ccc(OC)cc3s2)n1 | 1% | 4% | ? | -12% | 2% | 11µM*
O=C(N/N=C/c1cccs1)/C(=C/c1ccccc1)NC(=O)c1ccccc1 | -2% | -1% | ? | 5% | 1% | 11µM*
Cc1cc(C(=O)N/N=C/c2ccc(C)o2)c2ccccc2n1 | 1% | -2% | ? | -25% | 12% | ?
COC(=O)c1ccc(NC(=O)c2cc(=O)c3ccc(C)cc3o2)cc1 | -2% | 2% | nt | nt | 2% | nt
O=Nc1ccc(O)c2ncccc12 | 0% | ? | 5.6µM* | ? | 9% | 1.6µM*
CC(C)(C)C(=O)NC(=S)NNC(=O)c1ccc(-c2ccccc2)cc1 | 27% | 19% | 16µM* | 27% | -1% | ?
